D1 potentiator: enhances dopamine response at the human D1 receptor. AID 504651. P21728. potentiation, % at 10 µM. HEK293 TREx D1 cells, calcium flux, dopamine EC20 potentiation. 360,000 tested, 0.036% active; in the data active = potentiation above about 30%; also: 0% is about no effect
Target sequence (P21728 whole entry, looked up): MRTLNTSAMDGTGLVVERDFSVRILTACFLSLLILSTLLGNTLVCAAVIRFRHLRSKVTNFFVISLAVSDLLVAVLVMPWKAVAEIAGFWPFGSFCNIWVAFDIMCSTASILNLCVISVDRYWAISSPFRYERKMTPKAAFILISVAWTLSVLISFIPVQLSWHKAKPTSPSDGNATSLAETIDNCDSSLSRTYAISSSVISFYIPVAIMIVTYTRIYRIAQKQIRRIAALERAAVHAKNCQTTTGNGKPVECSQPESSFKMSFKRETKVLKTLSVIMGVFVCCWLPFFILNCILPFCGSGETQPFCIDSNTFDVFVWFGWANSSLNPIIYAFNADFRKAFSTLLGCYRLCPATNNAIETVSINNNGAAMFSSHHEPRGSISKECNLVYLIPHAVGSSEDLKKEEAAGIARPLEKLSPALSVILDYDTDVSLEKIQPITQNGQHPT
D1 antagonist: antagonists of human D1 dopamine receptor | P21728 | HEK293 TREx D1 cells, calcium flux, dopamine EC80; stronger effect = lower value | activity change, negative = inhibition, % at 10 µM | 360,000 tested, 3.2% active; in the data active = activity change below about -30%; also: % is scaled to controls: 0 for no effect and ±100 for the full control effect
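Antagonism measured as reduced calcium response to an EC80 dopamine addition following 180 s compound pre-read; cells were inducible HEK293 Trex D1 plated overnight at 30 C, read kinetically at 1 cycle/sec.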
DRD3 antagonist: D3 dopamine receptor (human) antagonism; D3R cells, DiscoveRx beta-arrestin luminescence, antagonist mode; stronger effect = lower value; max response, negative = inhibition, %; 360,000 tested, 2.5% active; AID 652054; in the data active = max response below about -50%; also: % is scaled to controls: 0 for no effect and ±100 for the full control effect
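Cells expressing the human receptor were seeded at 1500 cells/well, incubated overnight at 37 degrees C in 5% CO2, then exposed to library compounds with dopamine controls for 90 minutes at 37 degrees C before luminescent detection.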
D1 agonist: activates the human D1 dopamine receptor; P21728; HEK293 T-REx D1 cells, calcium flux, agonist mode; activation, % at 2 µM; 360,000 tested, 1% active; in the data active = activation above about 30%; also: 0% is about no effect
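Inducible HEK293 T-REx D1 cells, force-coupled to calcium signalling, were plated at 4000 cells/well with tetracycline and held overnight at 30 C. After no-wash calcium dye loading, compound-evoked calcium rise over 180 s flagged agonists.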
D3 ag: D3 dopamine receptor (human) agonism; max activation, %; P35462; D3R DiscoveRx beta-arrestin cells, luminescence, 90 min; 410,000 tested, 0.58% active; in the data active = max activation above about 30%; also: 0% is about no effect
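Cells at 1500/well, incubated overnight, then treated with pinned compounds (dopamine as control) for 90 min at 37 degrees C. DiscoveRx reagent added for 30 - 60 minutes at room temperature; luminescence read.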
Starred values were filed as active, the others as inactive; . = no result shown. Hits are enriched below; roughly 6.1% of the tested compounds scored in any of these assays.

SMILES | D1 potentiator | D1 antagonist | DRD3 antagonist | D1 agonist | D3 ag
FCCCOc1ccc(CN2CCN(c3ccccc3F)CC2)cc1 | -2 | -14 | -60* | 1 | -3
CCOC(=O)c1c(-c2ccc(OC)cc2)csc1NC(=O)CCN1C(=O)c2ccccc2C1=O | -3 | 1 | 47 | 5 | 20
COc1ccc(CNC(=O)C2CCC(CNS(=O)(=O)c3cccc4nsnc34)CC2)cc1 (stereo not given) | -4 | -46* | -5 | 3 | 0
O=C(CN1CCN(C(=O)c2cccc(-n3cnnn3)c2)CC1)Nc1ccccc1Cl | 5 | -12 | 6 | 3 | 4
CCCN1CCN(CCCNC(=O)Cn2c(-c3cccs3)cc3cc(Cl)ccc32)CC1 | -1 | -18 | . | 35* | -11
O=C(NCc1cccs1)c1cc(-c2ccc(O)cc2)on1 | -2 | 9 | -7 | 50* | -6
Cc1ccc(C)c(N2CCN(C(=O)c3cc4c(=O)n(Cc5cccs5)ccc4nc3C)CC2)c1 | -3 | 23 | . | 3 | -5
NNC(=O)CN1C(c2ccc(Br)cc2)=Nc2ccc(Br)cc2C1c1ccccc1 (stereo not given) | -1 | 15 | -55* | 2 | -49
O=C(O/N=C\c1ccc(N2CCCCC2)c([N+](=O)[O-])c1)c1ccc(Cl)cc1Cl | 4 | -13 | -3 | 4 | 3
O=C(Nc1cc(C(F)(F)F)ccc1Cl)c1cc(S(=O)(=O)NCc2ccccc2)ccc1F | -3 | -71* | . | -2 | -5
CC(=O)OCCNc1cc(N2CCN(C)CC2)c2noc3c2c1C(=O)c1ccccc1-3 | -1 | -3 | -52* | 0 | -23
Cc1ccc(C(=O)NC2CCCCCC2)cc1N1CCCC1=O | -6 | -4 | 20 | 3 | 4
COc1ccc(N(CC(=O)NC2CCCCC2)C(=O)CCC(=O)Nc2nc(C)cs2)cc1OC | 1 | -45* | -2 | 0 | -2
Cc1nc2ccc(NC(=O)c3ccccc3)cc2s1 | 2 | 9 | -14 | 0 | -2
N/C(=N\OC(=O)CSc1ccccc1)c1ccccn1 | 5 | 3 | 5 | 3 | 1
CCOc1ccccc1CN1CCN(S(=O)(=O)CC)CC1 | 7 | 27 | -51* | 0 | -5
O=C(O)c1ccc(NCCc2ccc(Cl)cc2)c([N+](=O)[O-])c1 | -10 | 19 | -7 | 8 | -10
CSc1cccc(CN2CCN(CCc3ccccc3)C(CCO)C2)c1 (stereo not given) | -7 | 2 | -114* | 0 | -25
Cc1ccc(CN2CCN(c3ncccn3)CC2)o1 | -2 | 1 | -54* | 3 | -8
NC(=O)C1c2ccccc2Oc2ccccc21 | -6 | 2 | 4 | 0 | 7
Cc1ccc(-n2c3c(c(=O)[nH]c2=O)C(NC(=O)C(C)(C)C)(C(F)(F)F)C(=O)N3)cc1 (stereo not given) | -5 | -74* | . | -1 | 4
C(=C\c1ccccc1)/CN1CCN(C(c2nnnn2C2CCCCC2)C2CC2)CC1 (stereo not given) | . | . | -4 | . | -7
COc1cc(Br)c(C(=O)c2nccc3cc(OC)c(OC)cc23)cc1OC | -6 | -31* | 3 | 1 | -3
Cc1ccccc1NC(=O)Cn1c(=O)n(Cc2ccccc2)c(=O)c2sc3ccccc3c21 | 1 | -37* | . | -1 | 7
N=C1/C(=C/c2cccn2Cc2ccc(F)cc2)C(=O)N=C2SC=CN12 | 2 | 3 | 10 | 0 | -8
SMILES | D1 potentiator | D1 antagonist | DRD3 antagonist | D1 agonist | D3 ag
CC(C)Oc1ccc(C(=O)Nc2cccc(S(=O)(=O)N3CCCC3)c2)cc1 | . | . | 5 | . | 0
O=C(Cc1cccc(NC(=O)C2CCCN(C(=O)c3ccccc3)C2)c1)Nc1ccc(C(=O)N2CCOCC2)cc1 (stereo not given) | . | . | 2 | . | 8
Cc1ccc(C(=O)NCCN2C3=NC[C@H](C(C)C)N3C[C@H]2Cc2ccc(O)cc2)cc1Br | -2 | -19 | 0 | -4 | -44
CCN(CC)c1ccc(/C=C/C(=O)c2cccnc2)cc1 | -2 | -16 | -7 | 4 | -1
O=C1NN(c2ccccc2)C(=O)/C1=C/c1coc2ccccc2c1=O | -13 | 2 | 1 | 1 | 5
Cc1ccccc1NC(=O)CSc1ccc(-c2cccs2)nn1 | -2 | 5 | . | 4 | 3
CC1CCN(Cc2c(O)ccc3c2O/C(=C\c2ccco2)C3=O)CC1 | -8 | 3 | 2 | 9 | 5
O=C(Nc1ccc(Cl)cc1)c1cncs1 | -7 | -47* | 5 | 1 | 1
COc1cc(Cl)c(NS(=O)(=O)c2ccc3[nH]c(=O)ccc3c2)c(OC)c1 | -4 | 10 | . | 1 | 1
CCCS(=O)(=O)N1CCCC(C(=O)c2cccc(Cl)c2)C1 (stereo not given) | -2 | -2 | -68* | 0 | -10
O=C(NCc1cc(C(F)(F)F)ccc1F)C1CCC(=O)N(C2CC2)C1 (stereo not given) | 0 | -36* | 2 | 2 | 14
CCOCc1c(C(=O)NCc2ccccc2CN2CCCC2)oc2ccccc12 | -6 | -30* | 22 | 1 | -18
CCc1nc(SCC(=O)Nc2ccccc2C(=O)OC)n[nH]1 | 4 | -6 | 1 | -1 | -8
Cc1ccc(O)c2ncccc12 | . | . | . | . | -8
Cc1cccc(OCc2nnc(SCC(=O)NCc3ccc4c(c3)OCO4)o2)c1 | . | . | -2 | . | -1
O=C(Nc1nnc(-c2cccs2)o1)c1cccc(C(F)(F)F)c1 | . | -50* | 21 | 26 | 4
O=C(CN1CCC(n2nnc3cc(F)ccc32)CC1)N1CCCc2ccccc21 | -1 | -21 | -54* | 1 | 0
O=C1C(Cc2ccccc2)Nc2ncnc(N3CCc4ccccc4C3)c2N1Cc1ccc(Br)cc1 (stereo not given) | -3 | 6 | . | 4 | .
CN(C)S(=O)(=O)N1CCC(Oc2ccc(C(=O)N3CCCCCCC3)cc2)CC1 | -8 | -35* | 14 | 23 | 4
COCCNc1nc2c(S(=O)(=O)c3ccc(C)c(C)c3)nnn2c2ccc(Cl)cc12 | -8 | -64* | . | 1 | 2
C[C@H](C(=O)O)c1cccc(C(=O)c2ccccc2)c1 | -3 | -54* | 10 | -1 | 15
Nc1nonc1C(=O)NCCNC(=O)c1ccc(Cl)cc1 | 4 | 4 | -4 | 4 | -1
CCOC(=O)N1CCN(S(=O)(=O)N2CCCC(C(=O)NCCc3ccccc3)C2)CC1 (stereo not given) | -4 | -5 | 1 | -1 | 0
CCCC[n+]1ccn(-c2nc3ccccc3nc2[N-]S(=O)(=O)c2ccc(Cl)cc2)c1 | 13 | -40* | 14 | 6 | 9
CCN1CCN(C(c2ccccc2)c2nnnn2Cc2ccccc2)CC1 (stereo not given) | -7 | 8 | -23 | 2 | -4

Bioassay records from PubChem BioAssay.
